Source: PubChem BioAssay AID1159580 (chemical genetic matrix, 2015)
The whole screen tested about 5,500 compounds, of which about 2,000 (36%) were called active. About 18% were inconclusive and are not listed. Rule as the data show it: active = normalized growth mostly below about 0.91 (no sharp cut-off); inconclusive = no clear call, values can overlap the other calls; inactive = mostly above about 0.92. Some of the results follow.

Assay: chemical genetic growth profiling, strain panel (AID 1159580);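 also: tested at 20 µM; growth read once vehicle control cultures reached saturation at 30 °C; 1 = growth at the plate median or of vehicle wells; lower values mean less growth of the strain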
Settings: growth OD

Measured: normalized growth

COc1ccc2c3c1OC1C(O)CC=C4C(C2)N(C)CCC431 (stereo unspecified)
inactive: S. cerevisiae deletion strains, locus YAL013W, strain DEP1, hits give low values 0.994 | S. cerevisiae deletion strains, locus YBR021W, strain FUR4, hits give low values 1.01 | S. cerevisiae deletion strains, locus YBR229C, strain ROT2, hits give low values 1.01 | S. cerevisiae deletion strains, locus YCL029C, strain bik1, hits give low values 1.03 | S. cerevisiae deletion strains, locus YDL035C, strain GPR1, hits give low values 1.01 | S. cerevisiae deletion strains, locus YDL074C, strain BRE1, hits give low values 1.04 | S. cerevisiae deletion strains, locus YDL101C, strain DUN1, hits give low values 1.03 | S. cerevisiae deletion strains, locus YDL134C, strain PPH21, hits give low values 1.01 | S. cerevisiae deletion strains, locus YDL185W, strain tfp1, hits give low values 1.02 | S. cerevisiae deletion strains, locus YDL192W, strain arf1, hits give low values 1.02 | S. cerevisiae deletion strains, locus YDR101C, strain arx1, hits give low values 1 | S. cerevisiae deletion strains, locus YDR150W, strain NUM1, hits give low values 1.02 | S. cerevisiae deletion strains, locus YDR162C, strain NBP2, hits give low values 1.01 | S. cerevisiae deletion strains, locus YDR318W, strain mcm21, hits give low values 1.02 | S. cerevisiae deletion strains, locus YDR388W, hits give low values 1 | S. cerevisiae deletion strains, locus YDR502C, strain sam2, hits give low values 1.01 | S. cerevisiae deletion strains, locus YEL061C, strain CIN8, hits give low values 1.01 | S. cerevisiae deletion strains, locus YER110C, hits give low values 1.02 | S. cerevisiae deletion strains, locus YER155C, strain BEM2, hits give low values 0.996 | S. cerevisiae deletion strains, locus YER167W, strain BCK2, hits give low values 1.03 | S. cerevisiae deletion strains, locus YGL078C, strain dbp3, hits give low values 1.01 | S. cerevisiae deletion strains, locus YGL086W, strain mad1, hits give low values 1.02 | S. cerevisiae deletion strains, locus YGL248W, strain PDE1, hits give low values 1.02 | S. cerevisiae deletion strains, locus YGR078C, strain PAC10, hits give low values 1.03 | S. cerevisiae deletion strains, locus YGR135W, strain pre9, hits give low values 1.01 | S. cerevisiae deletion strains, locus YGR229C, strain SMI1, hits give low values 0.993 | S. cerevisiae deletion strains, locus YGR252W, strain gcn5, hits give low values 1.02 | S. cerevisiae deletion strains, locus YHR030C, strain SLT2, hits give low values 1.01 | S. cerevisiae deletion strains, locus YHR079C, strain IRE1 (second series), hits give low values 1.02 | S. cerevisiae deletion strains, locus YHR094C, strain hxt1, hits give low values 1.01 | S. cerevisiae deletion strains, locus YHR129C, strain ARP1, hits give low values 1.01 | S. cerevisiae deletion strains, locus YHR200W, strain rpn10, hits give low values 1.01 | S. cerevisiae deletion strains, locus YIL066C, strain RNR3, hits give low values 1.01 | S. cerevisiae deletion strains, locus YIL073C, strain SPO22, hits give low values 1.1 | S. cerevisiae deletion strains, locus YIL125W, strain kgd1, hits give low values 1.01 | S. cerevisiae deletion strains, locus YIR030C, strain dcg1, hits give low values 1.02 | S. cerevisiae deletion strains, locus YJL095W, strain BCK1, hits give low values 1.03 | S. cerevisiae deletion strains, locus YJL134W, strain LCB3, hits give low values 1.01 | S. cerevisiae deletion strains, locus YJL168C, strain set2, hits give low values 1.02 | S. cerevisiae deletion strains, locus YJL187C, strain SWE1 (second series), hits give low values 1.02 | S. cerevisiae deletion strains, locus YJR043C, strain POL32, hits give low values 1.03 | S. cerevisiae deletion strains, locus YJR075W, strain HOC1, hits give low values 1.02 | S. cerevisiae deletion strains, locus YKL009W, strain mrt4, hits give low values 1.03 | S. cerevisiae deletion strains, locus YKL068W, hits give low values 1.01 | S. cerevisiae deletion strains, locus YKL085W, strain MDH1 (second series), hits give low values 1.01 | S. cerevisiae deletion strains, locus YKL085W, strain MDH1, hits give low values 1.01 | S. cerevisiae deletion strains, locus YKL190W, strain CNB1, hits give low values 1.01 | S. cerevisiae deletion strains, locus YKR001C, strain vps1, hits give low values 1.03 | S. cerevisiae deletion strains, locus YLR039C, strain RIC1, hits give low values 1.04 | S. cerevisiae deletion strains, locus YLR058C, strain SHM2, hits give low values 1.02 | S. cerevisiae deletion strains, locus YLR102C, strain apc9, hits give low values 1.01 | S. cerevisiae deletion strains, locus YLR262C, strain YPT6, hits give low values 1.05 | S. cerevisiae deletion strains, locus YLR268W, strain sec22, hits give low values 1.02 | S. cerevisiae deletion strains, locus YLR330W, strain CHS5, hits give low values 1.01 | S. cerevisiae deletion strains, locus YLR342W, strain FKS1 (second series), hits give low values 1.02 | S. cerevisiae deletion strains, locus YLR371W, strain rom2, hits give low values 1.01 | S. cerevisiae deletion strains, locus YLR418C, strain cdc73, hits give low values 1.02 | S. cerevisiae deletion strains, locus YML016C, strain PPZ1, hits give low values 1.02 | S. cerevisiae deletion strains, locus YML032C, strain rad52, hits give low values 1.02 | S. cerevisiae deletion strains, locus YML124C, strain tub3, hits give low values 1.02 | S. cerevisiae deletion strains, locus YMR078C, strain ctf18, hits give low values 1.03 | S. cerevisiae deletion strains, locus YMR223W, strain ubp8, hits give low values 1.03 | S. cerevisiae deletion strains, locus YMR263W, strain SAP30, hits give low values 1.02 | S. cerevisiae deletion strains, locus YMR307W, strain GAS1, hits give low values 0.962 | S. cerevisiae deletion strains, locus YNL067W, strain RPL9B, hits give low values 1.03 | S. cerevisiae deletion strains, locus YNL128W, strain TEP1, hits give low values 1.02 | S. cerevisiae deletion strains, locus YNL153C, strain GIM3, hits give low values 1.02 | S. cerevisiae deletion strains, locus YNL233W, strain BNI4, hits give low values 1.02 | S. cerevisiae deletion strains, locus YNL250W, strain rad50, hits give low values 1.03 | S. cerevisiae deletion strains, locus YNL271C, strain bni1, hits give low values 1.01 | S. cerevisiae deletion strains, locus YNL298W, strain CLA4, hits give low values 1.03 | S. cerevisiae deletion strains, locus YNL307C, strain MCK1, hits give low values 1.02 | S. cerevisiae deletion strains, locus YNL322C, strain KRE1, hits give low values 1.01 | S. cerevisiae deletion strains, locus YNR052C, strain pop2, hits give low values 1.02 | S. cerevisiae deletion strains, locus YOL006C, strain TOP1, hits give low values 1.1 | S. cerevisiae deletion strains, locus YOL012C, strain htz1 0.859 | S. cerevisiae deletion strains, locus YOL147C, strain pex11, hits give low values 1 | S. cerevisiae deletion strains, locus YOR061W, strain CKA2, hits give low values 1.02 | S. cerevisiae deletion strains, locus YOR069W, strain VPS5, hits give low values 1.01 | S. cerevisiae deletion strains, locus YOR136W, strain idh2, hits give low values 1.02 | S. cerevisiae deletion strains, locus YOR144C, strain elg1, hits give low values 1.02 | S. cerevisiae deletion strains, locus YOR184W, strain ser1, hits give low values 1.03 | S. cerevisiae deletion strains, locus YOR316C, strain cot1, hits give low values 1.02 | S. cerevisiae deletion strains, locus YPL055C, strain LGE1, hits give low values 1.03 | S. cerevisiae deletion strains, locus YPL241C, strain CIN2, hits give low values 1.01 | S. cerevisiae deletion strains, locus YPR119W, strain clb2, hits give low values 1 | S. cerevisiae deletion strains, locus YPR141C, strain kar3, hits give low values 1.01 | S. cerevisiae deletion strains, locus YPR163C, strain tif3, hits give low values 1.02 | S. cerevisiae deletion strains, locus YPR167C, strain met16, hits give low values 1.02 | S. cerevisiae deletion strains, strain wtn01, hits give low values 1.01 | S. cerevisiae strains, strain wild type, hits give low values 1
